Measured values: PubChem BioAssay
For part of these data: Potency and affinity values are given separately. Activity calls are given as the source filed them. Unless noted, how the calls were made is not given here.

How the values were obtained:
[1] = antimalarial activity against Dd2 strain (AID 2302;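 active means growth inhibition above 50% at the single 2 µM test dose, taken to imply half-maximal potency below 2 µM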;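 further: 0% = DMSO untreated growth and 100% = chloroquine plus artemisinin killed control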); conditions: P. falciparum Dd2 in RBCs, LDH growth readout, 72 h; at 2 µM; stronger effect = higher value
[2] = human hepatoma cell viability loss – ATP luminescence, cytotoxicity control for P. falciparum antimalarial project, primary screen (AID 2303;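 active means inhibition above 50%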;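 further: 0% = DMSO wells and 100% = digitonin-killed cells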); conditions: HepG2 viability, 24-48 h, at 10 µM, stronger effect = higher value
[3] = target: L-lactate dehydrogenase (Plasmodium falciparum (isolate CDC / Honduras)) (UniProt Q27743); test: PfLDH activity inhibition – cell lysate, 3D7 strain, counter-screen for P. falciparum growth inhibition project (AID 2304);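 further: 0% = vehicle and 100% = reference inhibitor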; conditions: P. falciparum 3D7 crude extract, LDH APAD/NBT absorbance; at 2 µM; stronger effect = higher value
Chain of L-lactate dehydrogenase (Plasmodium falciparum (isolate CDC / Honduras)) (Q27743 whole entry, looked up): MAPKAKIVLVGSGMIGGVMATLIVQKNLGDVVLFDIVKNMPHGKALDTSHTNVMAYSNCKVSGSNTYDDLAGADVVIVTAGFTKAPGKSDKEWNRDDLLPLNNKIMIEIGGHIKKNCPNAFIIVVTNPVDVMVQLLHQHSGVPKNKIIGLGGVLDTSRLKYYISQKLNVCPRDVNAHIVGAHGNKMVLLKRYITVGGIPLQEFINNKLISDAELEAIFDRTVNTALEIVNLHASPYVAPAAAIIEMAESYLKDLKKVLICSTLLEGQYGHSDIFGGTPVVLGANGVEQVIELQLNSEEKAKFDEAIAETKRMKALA

[4] = inhibition of 3D7 malaria parasite growth – strain 3D7 (AID 2306);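 further: 0% = DMSO wells and 100% = chloroquine plus artemisinin control wells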; conditions: P. falciparum 3D7 erythrocytic growth, LDH absorbance, 72 h; at 2 µM; stronger effect = higher value
[5] = target: Calcium-dependent protein kinase 1 (Plasmodium falciparum (isolate 3D7)) (UniProt P62344); test: PfCDPK1 kinase inhibitors, biochemical, TCAMS library (AID 1159585; cut-off not given, nearly all actives have IC50 up to about 0.98 µM;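 further: inhibitors leave more ATP so luminescence rises with inhibition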); conditions: recombinant PfCDPK1, Kinase-Glo ATP depletion luminescence
Chain of Calcium-dependent protein kinase 1 (Plasmodium falciparum (isolate 3D7)) (P62344 whole entry, looked up): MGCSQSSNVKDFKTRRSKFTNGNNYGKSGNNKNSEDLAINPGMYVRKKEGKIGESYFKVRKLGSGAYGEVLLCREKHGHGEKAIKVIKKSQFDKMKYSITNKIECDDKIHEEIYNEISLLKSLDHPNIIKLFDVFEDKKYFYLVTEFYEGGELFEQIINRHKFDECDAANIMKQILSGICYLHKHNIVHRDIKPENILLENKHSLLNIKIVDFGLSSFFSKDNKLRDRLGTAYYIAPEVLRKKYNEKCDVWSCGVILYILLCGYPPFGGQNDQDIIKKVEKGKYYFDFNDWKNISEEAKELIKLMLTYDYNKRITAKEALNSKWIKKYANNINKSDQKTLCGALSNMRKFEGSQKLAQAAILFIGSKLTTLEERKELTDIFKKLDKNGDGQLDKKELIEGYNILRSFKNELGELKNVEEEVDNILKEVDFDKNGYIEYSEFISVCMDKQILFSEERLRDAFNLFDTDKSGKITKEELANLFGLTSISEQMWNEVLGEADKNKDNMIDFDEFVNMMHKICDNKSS

[6] = target: Plasmodium falciparum protein kinase 6 (PK6, PF3D7_1337100) (UniProt Q8IDW1); test: PfPK6 kinase inhibitors, biochemical, TCAMS library (AID 1159586); conditions: recombinant PfPK6, Kinase-Glo ATP depletion luminescence
Chain of Plasmodium falciparum protein kinase 6 (PK6, PF3D7_1337100) (Q8IDW1 1-305): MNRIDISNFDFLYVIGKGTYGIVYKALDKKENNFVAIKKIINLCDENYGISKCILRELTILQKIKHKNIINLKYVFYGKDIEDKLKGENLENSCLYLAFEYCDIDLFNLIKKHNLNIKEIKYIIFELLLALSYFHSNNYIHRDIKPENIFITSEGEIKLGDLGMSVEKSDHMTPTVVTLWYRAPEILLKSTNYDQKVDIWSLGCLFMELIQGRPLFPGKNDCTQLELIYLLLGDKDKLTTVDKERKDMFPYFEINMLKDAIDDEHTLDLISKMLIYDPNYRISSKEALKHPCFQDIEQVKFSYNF

[7] = target: Protein kinase 7 (PK7), Plasmodium falciparum 3D7 (PF3D7_0213400) (UniProt Q7YTF7); test: inhibition of Plasmodium PK7 catalytic activity – biochemical, TCAMS antimalarial set, Kinase-Glo luminescence (AID 1159587); conditions: recombinant PfPK7, Kinase-Glo ATP depletion luminescence
Chain of Protein kinase 7 (PK7), Plasmodium falciparum 3D7 (PF3D7_0213400) (Q7YTF7 1-343): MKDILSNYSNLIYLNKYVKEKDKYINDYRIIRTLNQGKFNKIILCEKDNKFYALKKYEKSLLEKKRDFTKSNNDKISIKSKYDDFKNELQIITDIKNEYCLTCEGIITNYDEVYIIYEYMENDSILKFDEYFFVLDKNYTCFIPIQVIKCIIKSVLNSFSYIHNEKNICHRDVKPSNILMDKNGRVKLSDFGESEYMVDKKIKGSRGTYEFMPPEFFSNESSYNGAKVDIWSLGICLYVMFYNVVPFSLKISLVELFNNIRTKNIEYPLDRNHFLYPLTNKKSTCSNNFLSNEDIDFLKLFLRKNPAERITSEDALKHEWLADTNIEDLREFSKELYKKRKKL

[8] = target: Calcium-dependent protein kinase 4 (Plasmodium falciparum (isolate 3D7)) (UniProt Q8IBS5); test: PfCDPK4 kinase inhibitors, biochemical, TCAMS library (AID 1159588; cut-off not given, nearly all actives have IC50 up to about 0.91 µM); conditions: recombinant PfCDPK4, Kinase-Glo ATP depletion luminescence
Chain of Calcium-dependent protein kinase 4 (Plasmodium falciparum (isolate 3D7)) (Q8IBS5 whole entry, looked up): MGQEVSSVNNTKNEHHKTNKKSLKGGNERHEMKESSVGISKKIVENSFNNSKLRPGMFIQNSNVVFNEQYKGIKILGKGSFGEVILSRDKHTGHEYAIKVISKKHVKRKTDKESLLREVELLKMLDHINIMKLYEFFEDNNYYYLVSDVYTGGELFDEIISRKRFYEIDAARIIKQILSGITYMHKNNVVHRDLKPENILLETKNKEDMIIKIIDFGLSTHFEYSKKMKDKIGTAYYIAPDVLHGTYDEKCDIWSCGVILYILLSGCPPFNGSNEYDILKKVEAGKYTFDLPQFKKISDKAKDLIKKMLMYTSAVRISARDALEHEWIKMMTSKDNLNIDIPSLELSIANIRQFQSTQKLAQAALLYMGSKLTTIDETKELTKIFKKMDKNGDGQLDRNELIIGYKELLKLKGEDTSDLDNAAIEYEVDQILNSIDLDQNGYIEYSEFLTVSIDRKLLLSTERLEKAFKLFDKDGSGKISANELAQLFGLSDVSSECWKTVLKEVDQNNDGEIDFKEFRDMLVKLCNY

O=C1CCCC1Sc1nc2ccccc2c(=O)n1-c1ccc(Cl)c(Cl)c1 (configuration not stated)
active: growth inhibition [4] 97%
inactive: growth inhibition [1] 42% | inhibition [2] 10% | inhibition [3] 0% | outcome [5] | outcome [6] | outcome [7] | outcome [8]

O=C(NCCCCN1CCC(c2cccc3ccccc23)CC1)c1ccc(NC(=O)c2ccc(Cl)cc2)cc1
inactive: growth inhibition [1] 39% | inhibition [2] 20% | inhibition [3] 2% | outcome [5] | outcome [6] | outcome [7] | outcome [8]
active: growth inhibition [4] 99%

O=C(N[C@@H](Cc1cc(F)cc(F)c1)[C@H](O)CNCc1cccc(C(F)(F)F)c1)c1cc(C2CCCC2)cc(N2CCCC2=O)c1
active: growth inhibition [4] 95%
inactive: growth inhibition [1] 45% | inhibition [2] 37% | inhibition [3] -3% | outcome [5] | outcome [6] | outcome [7] | outcome [8]

N#CNC(=NCCCSc1csc(N=C(N)N)n1)NCCCCCCCCN=C(NC#N)NCCSCc1csc(N=C(N)N)n1
inactive: growth inhibition [1] 24% | inhibition [2] -1% | inhibition [3] -4% | outcome [5] | outcome [6] | outcome [7] | outcome [8]
active: growth inhibition [4] 91%

Oc1ccc(-c2cc(COc3ccccc3C(F)(F)F)c(C3=CCNCC3)cc2COc2ccccc2C(F)(F)F)cc1
inactive: inhibition [2] 18% | inhibition [3] 3% | outcome [5] | outcome [6] | outcome [7] | outcome [8]
active: growth inhibition [1] 62% | growth inhibition [4] 100%

O=C(NCc1cccc(C(F)(F)F)c1)c1ccc(-c2nc3cc(F)c(F)cc3[nH]2)cc1
inactive: growth inhibition [1] 7% | inhibition [2] -1% | inhibition [3] 4% | outcome [5] | outcome [6] | outcome [7] | outcome [8]
active: growth inhibition [4] 97%

c1ccc(N2CCN(c3cc(-c4cccnc4)nc(-c4ccncc4)n3)CC2)nc1
active: growth inhibition [4] 99%
inactive: growth inhibition [1] 22% | inhibition [2] 22% | inhibition [3] -2% | outcome [5] | outcome [6] | outcome [7] | outcome [8]

Cc1[nH]c(C)c(-c2ccc(-c3ccc(OCC(F)(F)F)cc3)nc2)c(=O)c1Cl
active: growth inhibition [1] 96% | growth inhibition [4] 94%
inactive: inhibition [2] 3% | inhibition [3] 4% | outcome [5] | outcome [6] | outcome [7] | outcome [8]

CN(CCN)Cc1cccc(-c2cccc(-c3nc4ccc(F)cc4[nH]3)c2)c1
active: growth inhibition [4] 95%
inactive: growth inhibition [1] 19% | inhibition [2] 20% | inhibition [3] 6% | outcome [5] | outcome [6] | outcome [7] | outcome [8]

N[C@@H](CCNC1CCN(c2cccc(C(F)(F)F)c2)CC1)Cc1ccc(F)c(F)c1
active: growth inhibition [1] 69% | inhibition [2] 100% | growth inhibition [4] 101%
inactive: inhibition [3] -1% | outcome [5] | outcome [6] | outcome [7] | outcome [8]

O=S(=O)(Nc1ccc(CCN2CCC(N3CCCCC3)CC2)cc1)c1cccc2cccnc12
inactive: growth inhibition [1] 45% | inhibition [2] 14% | inhibition [3] -3% | outcome [5] | outcome [6] | outcome [7] | outcome [8]
active: growth inhibition [4] 101%

CCCCCn1c(Sc2ccc(C#N)c([N+](=O)[O-])c2)nnc1-c1ccc(Cl)cc1
active: growth inhibition [4] 88%
inactive: growth inhibition [1] 29% | inhibition [2] 18% | inhibition [3] 3% | outcome [5] | outcome [6] | outcome [7] | outcome [8]

COc1ccc2ncc(F)c([C@H](O)CN3CCC(NCc4cc5c(cn4)OCCO5)CC3)c2c1
inactive: inhibition [2] 5% | inhibition [3] 7% | outcome [5] | outcome [6] | outcome [7] | outcome [8]
active: growth inhibition [1] 97% | growth inhibition [4] 101%

CCN(CC)CCN(Cc1ccc(-c2ccc(C(F)(F)F)cc2)cc1)C(=O)Cn1c(CCc2ccc(F)cc2)nc(=O)c2ccccc21
inactive: inhibition [2] 42% | inhibition [3] -3% | outcome [5] | outcome [6] | outcome [7] | outcome [8]
active: growth inhibition [1] 58% | growth inhibition [4] 97%

O=C(/C=C/c1ccc(Cl)cc1)NCCCCCN1CCCN(C(=O)Nc2ccc(Cl)c(C(F)(F)F)c2)CC1
inactive: growth inhibition [1] 1% | inhibition [3] 1% | outcome [5] | outcome [6] | outcome [7] | outcome [8]
active: inhibition [2] 54% | growth inhibition [4] 95%

Cc1cc(NC(=O)c2ccco2)ccc1OC1CCN(Cc2ccc(C#N)cc2)CC1
active: growth inhibition [1] 89% | growth inhibition [4] 92%
inactive: inhibition [2] 2% | inhibition [3] -1% | outcome [5] | outcome [6] | outcome [7] | outcome [8]

Cc1cc(N[C@@H](CC(C)C)C(=O)NCc2cccs2)nc(NCCc2ccc(F)cc2)n1
active: growth inhibition [1] 59% | growth inhibition [4] 100%
inactive: inhibition [2] 20% | inhibition [3] -2% | outcome [5] | outcome [6] | outcome [7] | outcome [8]

C[C@H](NC(=O)c1c(OC2CN(C(c3ccccc3)c3ccccc3)C2)c(-c2ccccc2)nc2ccccc12)C1CCCCC1
active: growth inhibition [1] 74% | growth inhibition [4] 92%
inactive: inhibition [2] 0% | inhibition [3] 2% | outcome [5] | outcome [6] | outcome [7] | outcome [8]

Cc1cn(CC(=O)Nc2cccc(-c3cccc(-c4nc5c(C)cccc5[nH]4)c3)c2)c(=O)[nH]c1=O
active: growth inhibition [1] 100% | growth inhibition [4] 100%
inactive: inhibition [2] 2% | inhibition [3] 5% | outcome [5] | outcome [6] | outcome [7] | outcome [8]

Cc1cccc2[nH]c(-c3ccc(-c4ccc(CNCCNC(=O)c5ccnn5C)cc4)cc3)nc12
inactive: inhibition [2] 29% | inhibition [3] -2% | outcome [5] | outcome [6] | outcome [7] | outcome [8]
active: growth inhibition [1] 98% | growth inhibition [4] 102%

O=C(NCc1cccs1)[C@H](Cc1ccccc1)Nc1ccnc(NCCc2ccc(F)cc2)n1
active: growth inhibition [1] 52% | growth inhibition [4] 85%
inactive: inhibition [2] 1% | inhibition [3] -2% | outcome [5] | outcome [6] | outcome [7] | outcome [8]

Cc1ccc(-c2nnc(Nc3ccc(OCC(N)=O)cc3)c3ccccc23)cc1S(=O)(=O)NCC1CCCO1 (configuration not stated)
active: growth inhibition [1] 70% | growth inhibition [4] 92%
inactive: inhibition [2] 0% | inhibition [3] -2% | outcome [5] | outcome [6] | outcome [7] | outcome [8]

COc1cc(C(=O)Nc2ccc3nc(N4CCN(C)CC4)cc(C)c3c2)cc(OC)c1OC
active: growth inhibition [1] 79% | growth inhibition [4] 102%
inactive: inhibition [2] 18% | inhibition [3] -6% | outcome [5] | outcome [6] | outcome [7] | outcome [8]

Clc1ccc(Nc2nc3nonc3nc2Nc2ccc(Cl)c(Cl)c2)cc1
active: growth inhibition [1] 92% | inhibition [2] 75% | growth inhibition [4] 99%
inactive: inhibition [3] 0% | outcome [5] | outcome [6] | outcome [7] | outcome [8]

Cc1cc(N2CCC(C)CC2)nc2cc(O)ccc12
active: growth inhibition [4] 89%
inactive: growth inhibition [1] 41% | inhibition [2] 31% | inhibition [3] -1% | outcome [5] | outcome [6] | outcome [7] | outcome [8]

COc1cc(Nc2ccc3cc(S(=O)(=O)N4CCCCC4C)ccc3n2)cc(OC)c1OC (configuration not stated)
active: growth inhibition [1] 78% | growth inhibition [4] 88%
inactive: inhibition [2] -5% | inhibition [3] -1% | outcome [5] | outcome [6] | outcome [7] | outcome [8]

COc1ccc(-c2cccc(NC(=O)c3ccc(Cl)cc3)c2)cc1CN1CCC(O)CC1
active: inhibition [2] 51% | growth inhibition [4] 100%
inactive: growth inhibition [1] 43% | inhibition [3] 3% | outcome [5] | outcome [6] | outcome [7] | outcome [8]

CN1CCCCC1CCc1cc(C(=O)Nc2ccc(-c3ccc(O)cc3)cc2)ccc1O (configuration not stated)
inactive: growth inhibition [1] 11% | inhibition [2] 6% | inhibition [3] 3% | outcome [5] | outcome [6] | outcome [7] | outcome [8]
active: growth inhibition [4] 91%

COc1cc(-c2nc(-c3ccccc3)c(-c3ccc(C(=O)c4ccc(F)cc4)cc3)[nH]2)cc(OC)c1O
active: growth inhibition [1] 100% | growth inhibition [4] 101%
inactive: inhibition [2] 0% | inhibition [3] -3% | outcome [5] | outcome [6] | outcome [7] | outcome [8]

O=C(/C=C/c1ccccc1Cl)Nc1ccc(Br)c(OCCN2CCN(CCN3CCCC3)CC2)c1
active: growth inhibition [1] 89% | growth inhibition [4] 99%
inactive: inhibition [2] 26% | inhibition [3] -7% | outcome [5] | outcome [6] | outcome [7] | outcome [8]

Clc1ccc2c(N3CCN(CCN4CCN(c5ccnc6cc(Cl)ccc56)CC4)CC3)ccnc2c1
active: growth inhibition [1] 100% | growth inhibition [4] 99%
inactive: inhibition [2] 10% | inhibition [3] 1% | outcome [5] | outcome [6] | outcome [7] | outcome [8]

CNC(=O)c1cnc(Nc2ccc(OCC(O)CN(C)C)cc2)nc1Nc1cccc(OC(C)C)c1 (configuration not stated)
active: growth inhibition [1] 100% | growth inhibition [4] 103%
inactive: inhibition [2] 21% | inhibition [3] 1% | outcome [5] | outcome [6] | outcome [7] | outcome [8]

CCCCCc1ccc(NC(=O)Nc2ccc(Cn3ncc(N4CCCNCC4)c(Cl)c3=O)cc2)cc1
active: growth inhibition [4] 87%
inactive: growth inhibition [1] 23% | inhibition [2] 15% | inhibition [3] 3% | outcome [5] | outcome [6] | outcome [7] | outcome [8]

Nc1ccc(-c2ccc(NC(=O)Nc3cc(C(F)(F)F)ccc3F)cc2)cn1
inactive: growth inhibition [1] 39% | inhibition [2] -6% | inhibition [3] -9% | outcome [5] | outcome [6] | outcome [7] | outcome [8]
active: growth inhibition [4] 99%

O=S(=O)(c1ccc2ccccc2c1)N1CCCN(Cc2ccc(OCCCN3CCCCC3)cc2)CC1
inactive: growth inhibition [1] 11% | inhibition [2] 43% | inhibition [3] -3% | outcome [5] | outcome [6] | outcome [7] | outcome [8]
active: growth inhibition [4] 98%

O=C(c1ccccc1)N1COCC(CCN2CCC(N3CCCC3)CC2)(c2ccc(Cl)c(Cl)c2)C1 (configuration not stated)
inactive: growth inhibition [1] 9% | inhibition [2] 18% | inhibition [3] 0% | outcome [5] | outcome [6] | outcome [7] | outcome [8]
active: growth inhibition [4] 83%

O=C(/C=C/C=C/c1ccc(Cl)c(Cl)c1)NCCCCCN1CCCC2CCCCC21 (configuration not stated)
active: growth inhibition [4] 91%
inactive: growth inhibition [1] 48% | inhibition [2] 41% | inhibition [3] -5% | outcome [5] | outcome [6] | outcome [7] | outcome [8]

CC(C)NCc1ccc(-c2ccc(-c3nc4ccc(F)cc4[nH]3)cc2)cc1
inactive: inhibition [2] 14% | inhibition [3] -5% | outcome [5] | outcome [6] | outcome [7] | outcome [8]
active: growth inhibition [1] 100% | growth inhibition [4] 101%

CN(CCCCCN1CCC(NC(=O)Nc2ccc(C(F)(F)F)cc2)C1)C(=O)/C=C/c1ccc(Cl)c(Cl)c1 (configuration not stated)
inactive: growth inhibition [1] 11% | inhibition [2] 28% | inhibition [3] -3% | outcome [5] | outcome [6] | outcome [7] | outcome [8]
active: growth inhibition [4] 101%
